Hits are enriched below; roughly 7.3% of the tested compounds scored in any of these assays.
HCV inhibitor = inhibitors of hepatitis C virus infection; Huh7.5.1 HCVcc-Cre infection, luciferase reporter, 44 h; Potency, µM (titrated, usually from 41.8 µM), most hits filed as inhibitors; actives 3.4% (n = 340,000); active means well fitted inhibition curve with a large enough effect; inconclusive means small, poorly fitted or top-dose-only effect, or another doubt; inactive means no such curve, though single readings can be large or run the other way
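Cells seeded at 1,000/well and cultured 4 h, then compounds added followed by HCVcc-Cre virus (~0.5 moi). After 44 h further culture, luciferase substrate was added, plates held 15 min at room temperature, and luminescence read for 15 sec.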
HCMV inh = blocks human cytomegalovirus replication; activity change, negative = inhibition, % at 57.5 µM; HFF cells, HCMV-luciferase reporter, 72 h; hits give low values; actives 4.5% (n = 410,000); in the data active means activity change below about -60%; inconclusive means no clear call, values can overlap the other calls; inactive means above about -39%
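HFF cells seeded 16 h at 37C, treated with compounds, infected with luciferase-reporter HCMV at MOI 1 PFU/cell; luciferase read at 72 h post infection, normalized to buffer-only and Salinomycin controls.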
VACV Venus inh = inhibitors of vaccinia virus (Venus reporter) | actives 0.46% (n = 330,000) | Potency, µM (series often up to 36.5 µM), most hits filed as inhibitors | Vaccinia virus Venus reporter expression, fluorescence; calls by dose curve; tested in A549 cells; further: nearly all actives have a fitted effect of over 30% in size
FMDV antiviral = foot and mouth disease virus antiviral activity | AID 1159524 | Potency, µM (doses to about 57.9 µM), usual class: inhibitors | actives 1.2% (n = 410,000) | FMDV antiviral cell-based qHTS; calls by dose curve; tested in HEK293T cells; further: read-out not given here; nearly all actives have a fitted effect of over 45% in size
Vaccinia mCherry = vaccinia inhibition (mCherry reporter); Vaccinia virus mCherry reporter infection, fluorescence; Potency, µM (doses to about 36.5 µM), hits mostly inhibitors; actives 0.63% (n = 310,000); AID 720579; calls by dose curve; tested in A549 cells; further: nearly all actives have a fitted effect of over 35% in size
Of the large screens only hits and unclear results are named; the others gave an inactive call.

[O-]/C(=C(\C(=S)Nc1cccc2ccccc12)[n+]1ccccc1)c1ccc(Cl)s1	none
COc1ccc(N2CCN(C(=O)CN=C3NS(=O)(=O)C(c4ccc(C)cc4)=C3C)CC2)cc1	HCMV inh -61, Vaccinia mCherry inconclusive
CCN1CCN(c2nnc(-c3ccc(F)cc3)c3ccccc23)CC1	HCV inhibitor 2.8µM, VACV Venus inh inconclusive
CCC(=O)Nc1cc(-c2nc3ccccc3s2)c(Cl)cc1Cl	HCMV inh -100.6 (no result: HCV inhibitor)
CCN=C1NN=C(c2cc(C)n(Cc3ccco3)c2C)CS1	HCMV inh -84.4, FMDV antiviral 0.0794µM
CSc1ncc(C(=O)Nc2ccccc2C(F)(F)F)c(-c2ccccc2)n1	none (no result: HCV inhibitor)
O=C(N/N=C/c1cccc([N+](=O)[O-])c1)c1cc2ccccc2o1	HCV inhibitor 11.2µM
CCCn1c2c(c(=N)c3c1CCC3)CCC2	HCV inhibitor inconclusive, HCMV inh -73.7, FMDV antiviral inconclusive
CN1CCN(C(=O)CCCN2C(=O)/C(=C/c3ccccc3)SC2=S)CC1	HCMV inh -94.2, Vaccinia mCherry inconclusive
CCCN(CC1CC1)C(=O)CSc1ncnc2sc(C)c(C)c12	HCV inhibitor inconclusive, HCMV inh -83, FMDV antiviral inconclusive
O=c1c(S(=O)(=O)c2ccccc2)cn(Cc2ccc(F)cc2)c2cc(N3CCCC3)c(F)cc12	none (no result: HCV inhibitor)
CCC(=O)Nc1cc(-c2nc3cc(C)cc(C)c3o2)ccc1C	none (no result: HCV inhibitor)
Cc1noc(C)c1S(=O)(=O)NCCc1csc2nc(-c3ccc(F)cc3)nn12	none (no result: HCV inhibitor)
COC(=O)C1=C(c2cccc(OCc3ccccc3)c2)C[C@@H]2CC[C@H]1N2C(=O)NCc1ccccc1OC	HCV inhibitor inconclusive, HCMV inh -88, VACV Venus inh inconclusive, Vaccinia mCherry inconclusive
CCOC(=O)c1c(C)oc2ncnc(N3CCN(c4cccc(Cl)c4)CC3)c12	FMDV antiviral 28µM (no result: HCV inhibitor)
Cc1c(C(=O)N(C)C2CCCCC2)sc2nc3ccc(N)cc3n12	none (no result: HCV inhibitor, HCMV inh, VACV Venus inh, Vaccinia mCherry)
Cc1cc(OCC(=O)Nc2cccnc2)c2c(C)cc(=O)oc2c1	none (no result: VACV Venus inh, Vaccinia mCherry)
CC(C)N(C(=O)COC(=O)[C@H](C)NC(N)=O)c1ccccc1	HCMV inh inconclusive
CCC(C)n1c(NC(=O)c2ccccc2)c(C#N)c2nc3ccccc3nc21 (stereo unspecified)	HCV inhibitor inconclusive, VACV Venus inh inconclusive, FMDV antiviral 11µM (no result: Vaccinia mCherry)
COc1ccc(N2CC(NC(=O)C(=O)c3c[nH]c4ccccc34)CC2=O)cc1 (stereo unspecified)	none (no result: HCV inhibitor)
C1=CN2CC=Cc3cc(/C=C/c4ccnc5ccccc45)cc(c32)C1	none (no result: HCV inhibitor, HCMV inh, FMDV antiviral)
C=CCN1[C@@H](C)[C@H](c2ccccc2)Oc2cccc(N3CCCC3)c2S1(=O)=O	none (no result: HCV inhibitor, VACV Venus inh, FMDV antiviral, Vaccinia mCherry)
COc1ccc(-c2nnc(N3CCC(C)CC3)c3ccccc23)cc1	HCMV inh -63
COc1ccc(CNC(=O)CCc2c(C)c3ccc(OC)c(C)c3oc2=O)cc1OC	none (no result: HCV inhibitor)
CCn1nc(C)c(/C=N/NC(=S)Nc2ccc(Cl)cc2Cl)c1C	HCV inhibitor inconclusive, HCMV inh -103.2
CN(C)c1ccc(-c2csc(C(C)(O)c3ccccc3)n2)cc1 (stereo unspecified)	HCMV inh inconclusive (no result: HCV inhibitor)
CC[C@]12c3[nH]c4ccc(Cl)cc4c3CCN1C(=O)[C@@H](CC(=O)NC/C=C(\C)CCC=C(C)C)C[C@@H]2C(=O)N1CCN(C(=O)C2CC2)CC1	HCV inhibitor 22µM, HCMV inh inconclusive, VACV Venus inh inconclusive, FMDV antiviral inconclusive
CCc1ccc(-n2c(C)cc(/C=N/NC(=O)OC)c2C)cc1	HCV inhibitor inconclusive, HCMV inh -84 (no result: VACV Venus inh, Vaccinia mCherry)
CCOC(=O)C1CSCCS(=O)(=O)N1Cc1ccc(F)cc1 (stereo unspecified)	none (no result: HCV inhibitor, VACV Venus inh, FMDV antiviral, Vaccinia mCherry)
Cc1nc2ccc(NC(=O)c3ccc(Cl)c([N+](=O)[O-])c3)cc2s1	none
CC(=O)N1CCN(c2cc(-c3ccccc3)nc3cc(-c4cccc(Cl)c4)nn23)CC1	HCMV inh -89, VACV Venus inh inconclusive, FMDV antiviral 18µM, Vaccinia mCherry inconclusive (no result: HCV inhibitor)
Cc1ccccc1C(=O)N1CCN(CCc2ccccn2)CC1	none (no result: HCV inhibitor)
Cc1ccc(S(=O)(=O)Nc2ccc3nc(-c4cccn4C)[nH]c3c2)cc1	HCV inhibitor 11µM
O=C(c1ccoc1)N1CCN(c2cc(-c3ccncc3)nc3cc(-c4cccc(Cl)c4)nn23)CC1	FMDV antiviral inconclusive (no result: HCV inhibitor)
COc1ccc(Cl)cc1NC(=O)C1CCCO1 (stereo unspecified)	HCV inhibitor inconclusive
Cc1ccc(-c2nc(Nc3cccc(O)c3)c3ccccc3n2)cc1	HCV inhibitor 28µM, HCMV inh inconclusive (no result: VACV Venus inh, Vaccinia mCherry)
COc1ccc(CC(=O)Nc2ccc3nc(Nc4cccc(Cl)c4)cc(C)c3c2)cc1OC	HCMV inh -68.6, FMDV antiviral inconclusive (no result: HCV inhibitor)
c1ccc(-c2cc3c(Nc4cccnc4)nccc3[nH]2)cc1	none (no result: HCV inhibitor, VACV Venus inh, FMDV antiviral, Vaccinia mCherry)
COc1ccc(-c2cn[nH]c2-c2ccc(OCc3ccc(F)cc3)cc2O)cc1OC	HCV inhibitor inconclusive, HCMV inh inconclusive, FMDV antiviral 25µM
CCCN(C(=O)Cn1nc(Cc2ccncc2)c2ccccc2c1=O)c1ccccc1C	HCMV inh -62 (no result: HCV inhibitor)
CCCCn1c(N)c(N(CCOC)C(=O)C2CCN(S(=O)(=O)c3ccc(F)cc3)CC2)c(=O)[nH]c1=O	none
COc1cc(C(=O)Nc2ccc(-c3nc4ccccc4o3)c(O)c2)cc(OC)c1OC	none (no result: HCV inhibitor)
O=C(c1ccccn1)N(Cc1ccco1)C1(C(=O)NC2CCCC2)CCCCC1	HCV inhibitor inconclusive, FMDV antiviral inconclusive
COc1ccccc1/C=C/C(C)=O	HCMV inh inconclusive, FMDV antiviral inconclusive
O=C1CN(S(=O)(=O)Cc2ccccc2)C[C@@H]2[C@H](c3ccc(Br)cc3)[C@@H](CO)N12	none (no result: HCV inhibitor, VACV Venus inh, FMDV antiviral, Vaccinia mCherry)
Cc1cc(NC(=O)c2cc(-c3ccco3)on2)nn1Cc1ccc(Cl)cc1	HCV inhibitor inconclusive, HCMV inh inconclusive, VACV Venus inh inconclusive
CC(C)c1ccc(CNc2cc(N3CCCC3)ccc2[N+](=O)[O-])cc1	HCV inhibitor inconclusive (no result: FMDV antiviral)
Cc1ccc(-c2[nH]ncc2/C=N/n2c(COc3ccccc3C)nc3ccccc3c2=O)cc1	HCV inhibitor inconclusive, HCMV inh -88.7, VACV Venus inh 11.2µM, Vaccinia mCherry inconclusive
COCCCNC(=S)N1CCN(c2nc(-c3ccc(Cl)cc3)cs2)CC1	HCMV inh -92, VACV Venus inh inconclusive, FMDV antiviral inconclusive, Vaccinia mCherry inconclusive (no result: HCV inhibitor)
O=Nc1c(O)[nH]c2ccc(F)cc12	none
CC(C)(C)OC(=O)N1CCC(c2c(C(=O)NCc3ccccn3)cnn2-c2ccccc2Cl)CC1	HCMV inh inconclusive (no result: HCV inhibitor)
CCOC(=O)c1cc(S(=O)(=O)Nc2ccccc2OCC)[nH]n1	none (no result: HCV inhibitor)
Cc1ccc2c(c1)NC(=O)CC(c1ccccc1)=N2	HCV inhibitor 3.16µM, HCMV inh inconclusive
Cc1ccc(NC(=O)c2ccc([N+](=O)[O-])o2)cc1C	HCV inhibitor 12.6µM, HCMV inh inconclusive, VACV Venus inh inconclusive, Vaccinia mCherry inconclusive
N#CN=c1snc(-c2ccccc2Cl)n1-c1ccccc1Cl	VACV Venus inh inconclusive, Vaccinia mCherry 11.2µM (no result: HCV inhibitor, HCMV inh, FMDV antiviral)
